The record followed here is PubChem BioAssay (NCATS).

The test system of assay [1] is CRL-7250. Put plainly: Cytotoxic Profiling of Annotated Libraries Using Quantitative High-Throughput Screening (AID 1296008). Also: nearly all actives have a fitted effect of over 60% in size. Also: potency is read from the fitted curve at half-maximal effect. As to max response: % is scaled to controls: 0 for no effect and ±100 for the full control effect. As to conditions: Five cell lines viability, CellTiter-Glo ATP luminescence, 48-72 h; max response: active compounds read low. In outline: (§1)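 Compounds were pin-transferred onto cells and incubated 48 or 72 hr at 37 degree Celsius, 95% humidity. CellTiter-Glo was added, plates sat 10 min at room temperature, then ATP-coupled luminescence was imaged as the viability read-out.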
A general note: Cellular ATP, detected with luciferase, serves as a proxy for viable cell number.

The test system of assay [2] is HaCat. The assay is described as above. As to conditions: Five cell lines viability, CellTiter-Glo ATP luminescence, 48-72 h; max response: active compounds read low. In outline:
as §1

The test system of assay [3] is KB-3-1. The description is as above. As to conditions: Five cell lines viability, CellTiter-Glo ATP luminescence, 48-72 h; max response: active compounds read low. In outline: as §1
The test system of assay [4] is NIH3T3. Described as above. To be noted: Five cell lines viability, CellTiter-Glo ATP luminescence, 48-72 h; max response: active compounds read low. Summed up: as §1
For assay [5], the system named is NIH3T3. In words: qHTS assay to identify novel small-molecules to repurpose for Merkel cell carcinoma treatment (AID 1296009). Also: nearly all actives have a fitted effect of over 60% in size. As to conditions: MCC and control cell lines, CellTiter-Glo viability, 72 h; series mostly up to 44.8 µM. In outline: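 Cells exposed to NPC (8-point) and MIPE (11-point) compound dilutions for 72 hr at 37 degree celsius; viability read by CellTiter-Glo luminescence, normalized to no-cell and DMSO in-plate controls.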

Assay [6] relates to C33A. Put plainly: Primary qHTS to identify gynecologic anti-cancer compounds using libraries of approved drugs and bioactive compounds (AID 1345084). Also: % is scaled to controls: 0 for no effect and ±100 for the full control effect; nearly all actives have a fitted effect of over 55% in size. To be noted: Gynecologic cancer cell panel viability, ATPlite luminescence, 48 h; series mostly up to 57.5 µM. In outline:
(§2)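 Cytotoxicity screen measuring ATP content by luciferase luminescence. Each compound is applied at five concentrations for 48 h at 37 C with 5% CO2.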

The test system of assay [7] is CAOV3. Described as above. As to conditions: Gynecologic cancer cell panel viability, ATPlite luminescence, 48 h; series mostly up to 57.5 µM. Summed up: as §2
Assay [8] deals with CASKI. The description is as above. As to conditions: Gynecologic cancer cell panel viability, ATPlite luminescence, 48 h; series mostly up to 57.5 µM. Summed up: as §2
The test system of assay [9] is Es-2. Described as above. As to conditions: Gynecologic cancer cell panel viability, ATPlite luminescence, 48 h; series mostly up to 57.5 µM. Summed up:
as §2

Assay [10] relates to HeLa. The description is as above. To be noted: Gynecologic cancer cell panel viability, ATPlite luminescence, 48 h; series mostly up to 57.5 µM. Summed up: as §2
Assay [11] concerns Hek293T. The description is as above. As to conditions: Gynecologic cancer cell panel viability, ATPlite luminescence, 48 h, control line for the selectivity index; series mostly up to 57.5 µM. In outline: as §2
In assay [12] the test system is JEG-3. The assay is described as above. As to conditions: Gynecologic cancer cell panel viability, ATPlite luminescence, 48 h; series mostly up to 57.5 µM. Summed up: as §2
Assay [13] relates to OV90. The assay is described as above. To be noted: Gynecologic cancer cell panel viability, ATPlite luminescence, 48 h; series mostly up to 57.5 µM. In outline: as §2
Assay [14] relates to PA-1. Described as above. As to conditions: Gynecologic cancer cell panel viability, ATPlite luminescence, 48 h; series mostly up to 57.5 µM. In outline:
as §2

“And” between values parts separate entries of the source, which are not always exact repeats. Identical values can stand only once. Records with an inconclusive call do not appear. Unmarked numbers belong to inactive results. The source made the active and inactive calls. Calls follow the shape of the dose curve; as a rule, active = well fitted curve in the direction sought with a large enough effect; inconclusive = small, poorly fitted or top-dose-only effect, or another doubt; inactive = no such curve, though single readings can be large; an effect the other way counts as inactive or inconclusive.

In the case of `Cn1nc(C(C)(C)C)cc1C(=O)N[C@@H](Cc1cccc(Cl)c1)C(=O)NCC#N`, the call in assay [1] and in [4] was inactive. Also, the results for the max response in assay [2] and in assay [3] were -0.262% and 0.545%, respectively. Further, the Potency result in [5], in assay [6], in assay [7], in [8], in assay [9] and in assay [10] was “inactive” throughout. The Potency entry in [11], in [12], in assay [13] and in assay [14] was “inactive” in each case.

On to `C[C@@]12C(=O)N(c3ccc(C(=O)Nc4cccc5cccnc45)cc3)C(=O)[C@@H]1[C@@H]1C=C[C@H]2C1`, for which the max response in assay [1] is -9.69%; in [2], -0.616%; in [3], -11.1%. The compound was classed as inactive in assay [4]. Also, the Potency entry in assay [5], in assay [6], in [7], in assay [8], in [9] and in assay [10] was “inactive” each time. The Potency result in assay [11], in [12], in [13] and in [14] was “inactive” each time.

In the case of `O=c1[nH]cnc2c([C@@H]3N[C@H](CO)[C@@H](O)[C@H]3O)c[nH]c12`, the figures for the max response in assay [1], in assay [2] and in [3] were -8.88%, -34.4% and 7.13%, respectively. Further, in [4], the result was inactive. For the same compound, the Potency entry in [5], in assay [6], in [7], in [8], in assay [9] and in assay [10] was “inactive” throughout. In addition, the Potency entry in assay [11], in [12], in assay [13] and in assay [14] was “inactive” in each case.

With `C=C1CCN([C@H](C)[C@](O)(Cn2cncn2)c2ccc(F)cc2F)CC1`, the max response in [1] was -7.35%; in assay [2] it was -11.9%; in assay [3], -0.073%. The compound was called inactive in assay [4]. Further, the Potency result in assay [5], in assay [6], in assay [7], in [8], in assay [9] and in [10] was “inactive” each time. Moreover, the Potency entry in assay [11], in [12], in [13] and in [14] was “inactive” throughout.

Consider `COc1cc(C(C)=O)c(OC)c2c1OC(C)(C)C=C2`, for which the result in [1], in [3] and in assay [4] was inactive. Besides, the max response in [2] is -6.75%. For the same compound, the Potency result in assay [5], in assay [6], in [7], in assay [8], in [9] and in [10] was “inactive” in each case. Also, the Potency result in assay [11], in assay [12], in [13] and in assay [14] was “inactive” throughout.

As to `CCC[C@@]1(CCc2ccccc2)CC(O)=C([C@H](CC)c2cccc(NS(=O)(=O)c3ccc(C(F)(F)F)cn3)c2)C(=O)O1`, the compound was classed as inactive in assay [1] and in [4]. Moreover, the max response in assay [2] is 2.03%; in assay [3], -13.2% and -6.18%. For the same compound, the Potency result in [5], in assay [6], in [7], in assay [8], in assay [9] and in assay [10] was “inactive” in each case. Also, the Potency entry in assay [11], in [12], in assay [13] and in assay [14] was “inactive” throughout.

On to `C=C[C@H](/C=C\c1ccc(O)cc1)c1ccc(O)cc1`, for which the results for the max response in assay [1], in assay [2] and in [3] were -3.27%, 1.54% and -11.7%, respectively. Moreover, the outcome in assay [4] was inactive. Also, the Potency entry in assay [5], in assay [6], in assay [8], in assay [9], in [10] and in [11] was “inactive” in each case. The Potency entry in [12] and in assay [13] was “inactive” each time.

`CCCCOC(=O)NS(=O)(=O)c1sc(CC(C)C)cc1-c1ccc(Cn2ccnc2)cc1`: the max response in [1] was -0.539%; in [2], -26.5%; in assay [3], -13.1%. Moreover, in assay [4], the result was inactive. Further, the Potency result in assay [5], in assay [6], in assay [7], in assay [8], in assay [9] and in [10] was “inactive” in each case. In addition, the Potency result in assay [11], in assay [12], in [13] and in assay [14] was “inactive” throughout.

In the case of `COc1cc2ncnc(Nc3ccc(F)c(Cl)c3)c2cc1O`, the call in [1] and in [4] was inactive. For the same compound, in [2], the Potency is 1300 nM (active). In assay [3], the max response was -4.6%. Moreover, the Potency entry in assay [5], in assay [6], in assay [7], in assay [8], in assay [9] and in assay [10] was “inactive” each time. For the same compound, the Potency entry in assay [11], in assay [12] and in assay [14] was “inactive” throughout.

In the case of `COc1ccccc1-c1ccc(-c2cn(C(=O)N3CCCCC3Cc3ccccc3)nn2)cc1` (configuration not stated), the result in [1] and in [4] was inactive. Also, the max response is -29.9% in assay [2] and 1.87% in assay [3]. For the same compound, the Potency result in [5], in [6], in assay [7], in [8], in [9] and in assay [12] was “inactive” in each case.

Take `COc1cc(N(C)CCN(C)C)c(N)cc1Nc1nccc(-c2cn(C)c3ccccc23)n1`: the figures for the max response in assay [1], in assay [2] and in assay [3] were -5.14%, -1.2% and -6.79%, respectively. Further, in [4], the call was inactive. Besides, the Potency entry in assay [5], in [6], in [7], in [8], in assay [9] and in assay [10] was “inactive” in each case. The Potency entry in assay [11], in [12], in [13] and in assay [14] was “inactive” in each case.

For the compound `CC[C@@H]1C[C@]1(NC(=O)[C@@H]1C[C@@H]2CN1C(=O)[C@H](C(C)(C)C)NC(=O)OCC(C)(C)CCCCc1cccc3c1CN(C3)C(=O)O2)C(=O)NS(=O)(=O)C1CC1`, the max response in assay [1] is -9.24%; in assay [2], -6.71%; in [3], -19.5%. For the same compound, the compound was classed as inactive in assay [4]. In addition, the Potency entry in [5], in assay [6], in [7], in [8], in [9] and in [10] was “inactive” each time. The Potency entry in assay [11], in [13] and in assay [14] was “inactive” throughout.

Take `CN(C)S(=O)(=O)c1ccc(NC(=S)N2CCC(C(O)(c3ccccc3)c3ccccc3)CC2)cc1`: the compound was called inactive in [1] and in [4]. Also, the max response in assay [2] was 3.08%; in assay [3], -18.9%. Moreover, the Potency result in assay [5], in assay [6], in assay [7], in [8], in assay [9] and in [10] was “inactive” each time. The Potency entry in assay [11], in [12], in assay [13] and in assay [14] was “inactive” throughout.

As to `C[C@H]1CC[C@@]2(OC1)O[C@H]1CC3C4CC[C@H]5C[C@@H](O)CC[C@]5(C)C4=CC(=O)[C@]3(C)[C@H]1[C@@H]2C` (some centres not stated), the outcome in assay [1] and in assay [4] was inactive. Also, the max response is -3.38% in assay [2] and 0.81% in [3]. Besides, the Potency entry in [5], in assay [6], in [8], in assay [9], in assay [10] and in [11] was “inactive” throughout. Moreover, the Potency entry in assay [12], in assay [13] and in assay [14] was “inactive” each time.
